Among the data in PubChem BioAssay (NCI) are growth inhibition values, retold here.

Structures are written as SMILES. About 79,000 compounds went through this panel and 15% of them were active in at least one assay; those are over-represented in the sample as a whole. Values without a mark were called inactive. Cut-off read from the data, not from the text of the source: active = growth inhibition above about 70%; inactive = the rest.

A short description of the first assay: NCI Yeast Anticancer Drug Screen. Data for the rad50 strain (AID 155).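 Note: 0% = growth of vehicle-only cultures of the same strain.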 The conditions noted are these: S. cerevisiae rad50 strain growth inhibition; at 50.0 µM; active compounds read high. The essentials: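 DNA repair mutant yeast, compound exposure, growth read-out; inhibition is taken relative to vehicle.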
On to `CC1N=C(c2ccccc2)C2(c3ccccc3)C(C)N12` (stereo not drawn), for which the growth inhibition is -7%.
Same read-out and setting: the same measure for `Nc1cccc2c1Cc1cc([N+](=O)[O-])ccc1-2`: 8.1%.
The same measure, in the same setting: the result for `CC(C)NC(=O)N1C2C3CCC(C)(OC3(C)C)C21` (stereo not drawn) reads -16.5%.
On the same count and under the same terms, the same measure for `CN/N=C(/CCN1CCCC1)CC(c1ccccc1)c1c(O)c2ccccc2oc1=O` (stereo not drawn): 35.5%; for `O=C(NCCN1CCOCC1)c1cc(N(CCCl)CCCl)c([N+](=O)[O-])cc1[N+](=O)[O-]`: 15.8%.
As for `CCOP(=O)(O)OCC`, the growth inhibition is -16.6%.
The same measure, in the same setting: the same measure for `Clc1cccc2ccccc12`: 7.8%; for `Cc1cccc(C)c1NC(N)=S`: 3.85%; for `CC(C(=O)c1ccccc1)N(C)C` (stereo not drawn): 2.15%.
Regarding `O=C1NC(=O)C(=Cc2ccco2)C(=O)N1`, the growth inhibition was -4.4%.
Still for that read-out and setting: the same measure for `Cn1c(O)c(N=NC(N)=S)c(=O)n(C)c1=O`: 30.6%.
Still for that read-out and setting: the same measure for `Cn1c[n+](C)nn1`: -2.75%; for `CCC(=O)OC1(c2ccccc2)CCN(CCC(=O)c2ccccc2)CC1C` (stereo not drawn): 48.6%; for `NC(=O)C(Cl)c1ccccc1` (stereo not drawn): -17.2%.
Still for that read-out and setting: the same measure for `C1CCC(NC2CCCC2)CC1`: 18%; for `O=[As](O)(O)c1cccc(Cl)c1`: 9.3%.
Consider `OC12CCC[N+]1(Cc1ccccc1)CCC2` (stereo not drawn), for which the growth inhibition was 9.25%.
Same read-out and setting: the result for `NC(=O)Oc1cc(OC(N)=O)cc(N(CCCl)CCCl)c1` reads 32.8%.
Same read-out and setting: the same measure for `CC1N2C3(c4ccccc4)OC(c4ccccc4)(c4ccccc43)C12c1ccccc1` (stereo not drawn): 9.8%; for `O=c1c(O)c(-c2ccccc2)oc2ccccc12.[Zr]`: -22.1%; for `CN1C(=O)C2(c3ccccc31)C1CC3C(CO1)C1C2C3(CO)CN1C#N` (stereo not drawn): 34.1%.
Still for that read-out and setting: the same measure for `c1ccc(OP(Oc2ccccc2)(c2ccccc2)(c2ccccc2)c2ccccc2)cc1`: 6.05%; for `Cc1cc(O)c2c(c1)OC(C)(C)C1=C2CC(C)CC1` (stereo not drawn): -6.4%.
Regarding `O=[C-]/C=C/c1ccccc1.[C-]#[O+].[C-]#[O+].[Fe+2].[c-]1ccccc1`, the growth inhibition is 21.8%.
Still for that read-out and setting: the same measure for `N#CCc1ccccc1CC#N`: 20.8%.
The same measure, in the same setting: the result for `COC1=CC2CCC3C(CCC4(C)C(OC(C)=O)CCC34)C2(C)CC1` (stereo not drawn) reads 13.2%; that for `Cc1ccccc1.[C-]#[O+].[C-]#[O+].[C-]#[O+].[W]`, -11.5%.
The same measure, in the same setting: the same measure for `COc1cc2c(cc1OC)-c1c3c(cc4c1[C@H](C2)N(C)CC4)OCO3`: -5%.
Take `CCCCOCN(CCc1ccccc1)COCCCC`: the growth inhibition was 15.7%.
Still for that read-out and setting: the same measure for `O=[N+]([O-])c1ccc(N2CC2)c([N+](=O)[O-])c1`: 1.85%; for `CC(Cc1cccc2c1Nc1ccccc1S2)N(C)CCO` (stereo not drawn): -60.2%; for `COc1cc(O)c2c(O)c3c(=O)cc(C)oc3cc2c1`: -9.75%.
The same measure, in the same setting: the same measure for `O=[N+]([O-])c1ccc(CI)cc1`: 5.65%; for `O=C(Nc1ccc(N(CCCl)CCCl)cc1)c1ccc([N+](=O)[O-])cc1`: 20.1%; for `O=C1NC(=S)NC(=O)C1=Cc1ccccc1O`: -2.15%.
Turning to `C=C[C](=C)[Pb]([CH2]C)([CH2]C)[CH2]C`, the growth inhibition was -7.3%.
Still for that read-out and setting: the same measure for `C[CH2][Sn]([CH2]C)([S]c1nc(O)cc(=O)[nH]1)[S]c1nc(O)cc(=O)[nH]1`: 32.5%.
Still for that read-out and setting: the result for `CC(=O)C1CCC2C3CC=C4CC(OOS(=O)c5ccc(C)cc5)CCC4(C)C3CCC12C` (stereo not drawn) reads 43.2%; that for `CC(C)CCCC(C)CCC1C(=O)NC(=S)NC1=O` (stereo not drawn), 8.45%.

The next assay is described as follows: NCI Yeast Anticancer Drug Screen. Data for the mec2-1 strain (AID 157). As to conditions: S. cerevisiae mec2-1 strain, at 50.0 µM, active compounds read high. The essentials:
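Cells of the genetically defined mec2-1 yeast strain are incubated with test compound. Inhibition of growth is calculated against vehicle-treated controls.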
For the compound `CC1N=C(c2ccccc2)C2(c3ccccc3)C(C)N12` (stereo not drawn), the growth inhibition was 6.8%.
Same read-out and setting: the result for `Nc1cccc2c1Cc1cc([N+](=O)[O-])ccc1-2` reads -37.2%; that for `CC(C)NC(=O)N1C2C3CCC(C)(OC3(C)C)C21` (stereo not drawn), -21.4%; that for `CN/N=C(/CCN1CCCC1)CC(c1ccccc1)c1c(O)c2ccccc2oc1=O` (stereo not drawn), 9%.
On the same count and under the same terms, the result for `O=C(NCCN1CCOCC1)c1cc(N(CCCl)CCCl)c([N+](=O)[O-])cc1[N+](=O)[O-]` reads 7.45%; that for `CCOP(=O)(O)OCC`, -20.4%.
On the same count and under the same terms, the result for `Clc1cccc2ccccc12` reads -12.2%; that for `Cc1cccc(C)c1NC(N)=S`, 6.15%.
`CC(C(=O)c1ccccc1)N(C)C` (stereo not drawn): the growth inhibition is -6.85%.
`O=C1NC(=O)C(=Cc2ccco2)C(=O)N1`: the growth inhibition was -26.4%.
Take `Cn1c(O)c(N=NC(N)=S)c(=O)n(C)c1=O`: the growth inhibition is 20.4%.
On the same count and under the same terms, the result for `Cn1c[n+](C)nn1` reads -12.8%; that for `CCC(=O)OC1(c2ccccc2)CCN(CCC(=O)c2ccccc2)CC1C` (stereo not drawn), 36.6%.
As to `NC(=O)C(Cl)c1ccccc1` (stereo not drawn), the growth inhibition is -25.9%.
As for `C1CCC(NC2CCCC2)CC1`, the growth inhibition is 47.1%.
On the same count and under the same terms, the result for `O=[As](O)(O)c1cccc(Cl)c1` reads -0.25%; that for `OC12CCC[N+]1(Cc1ccccc1)CCC2` (stereo not drawn), -9.75%.
On the same count and under the same terms, the same measure for `NC(=O)Oc1cc(OC(N)=O)cc(N(CCCl)CCCl)c1`: 34%.
On the same count and under the same terms, the same measure for `CC1N2C3(c4ccccc4)OC(c4ccccc4)(c4ccccc43)C12c1ccccc1` (stereo not drawn): 13.2%; for `O=c1c(O)c(-c2ccccc2)oc2ccccc12.[Zr]`: -6.65%.
Regarding `CN1C(=O)C2(c3ccccc31)C1CC3C(CO1)C1C2C3(CO)CN1C#N` (stereo not drawn), the growth inhibition was 12.9%.
Take `c1ccc(OP(Oc2ccccc2)(c2ccccc2)(c2ccccc2)c2ccccc2)cc1`: the growth inhibition was 6.6%.
With `Cc1cc(O)c2c(c1)OC(C)(C)C1=C2CC(C)CC1` (stereo not drawn), the growth inhibition is 10.8%.
Same read-out and setting: the same measure for `O=[C-]/C=C/c1ccccc1.[C-]#[O+].[C-]#[O+].[Fe+2].[c-]1ccccc1`: 2.5%; for `N#CCc1ccccc1CC#N`: -0.65%.
On the same count and under the same terms, the same measure for `COC1=CC2CCC3C(CCC4(C)C(OC(C)=O)CCC34)C2(C)CC1` (stereo not drawn): 10.8%; for `Cc1ccccc1.[C-]#[O+].[C-]#[O+].[C-]#[O+].[W]`: -1.2%.
On the same count and under the same terms, the result for `COc1cc2c(cc1OC)-c1c3c(cc4c1[C@H](C2)N(C)CC4)OCO3` reads -7.7%.
In the case of `CCCCOCN(CCc1ccccc1)COCCCC`, the growth inhibition is 5.8%.
Same read-out and setting: the result for `O=[N+]([O-])c1ccc(N2CC2)c([N+](=O)[O-])c1` reads -1.95%; that for `CC(Cc1cccc2c1Nc1ccccc1S2)N(C)CCO` (stereo not drawn), -40.5%.
`COc1cc(O)c2c(O)c3c(=O)cc(C)oc3cc2c1`: the growth inhibition was -6.2%.
Still for that read-out and setting: the result for `O=[N+]([O-])c1ccc(CI)cc1` reads 34.2%; that for `O=C(Nc1ccc(N(CCCl)CCCl)cc1)c1ccc([N+](=O)[O-])cc1`, 0.75%.
As to `O=C1NC(=S)NC(=O)C1=Cc1ccccc1O`, the growth inhibition was -16.9%.
The same measure, in the same setting: the result for `C=C[C](=C)[Pb]([CH2]C)([CH2]C)[CH2]C` reads 4.75%.
The same measure, in the same setting: the result for `C[CH2][Sn]([CH2]C)([S]c1nc(O)cc(=O)[nH]1)[S]c1nc(O)cc(=O)[nH]1` reads 41.9%; that for `CC(=O)C1CCC2C3CC=C4CC(OOS(=O)c5ccc(C)cc5)CCC4(C)C3CCC12C` (stereo not drawn), 20.1%.
Still for that read-out and setting: the same measure for `CC(C)CCCC(C)CCC1C(=O)NC(=S)NC1=O` (stereo not drawn): 10.2%.
